The record followed here is PubChem BioAssay (Tox21).

Experiment [1] in a line: qHTS assay to identify small molecule antagonists of the glucocorticoid receptor (GR) signaling pathway - cell viability counter screen (AID 720693). Also: nearly all actives have a fitted effect of over 55% in size. Also: potency is read from the fitted curve at half-maximal effect. In general terms: Quantitative high-throughput screening tests each substance at several concentrations.
A short description of experiment [2]: qHTS assay for identifying genotoxic compounds that show differential cytotoxicity against isogenic chicken DT40 cell lines with known DNA damage response pathways - wild type cell line (AID 743012). Also: potency is read from the fitted curve at half-maximal effect; nearly all actives have a fitted effect of over 60% in size. Put shortly:
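Cytotoxicity in repair-proficient parental chicken DT40 cells serves as the comparator for Rad54/Ku70- and Rev3-deficient lines. Cells were exposed to compounds for 40 h at 37 C/5% CO2, and ATP-based luminescence (CellTiter-Glo) measured viability.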

Experiment [3] in a line: qHTS assay for identifying genotoxic compounds that show differential cytotoxicity against isogenic chicken DT40 cell lines with known DNA damage response pathways - Rev3 mutant cell line (AID 743014). Also: potency is read from the fitted curve at half-maximal effect; nearly all actives have a fitted effect of over 55% in size.
Experiment [4] is described as follows: qHTS assay for identifying genotoxic compounds that show differential cytotoxicity against isogenic chicken DT40 cell lines with known DNA damage response pathways - Rad54/Ku70 mutant cell line (AID 743015). Also: potency is read from the fitted curve at half-maximal effect; nearly all actives have a fitted effect of over 60% in size.
Experiment [5] is described as follows: qHTS assay to identify small molecule antagonists of the androgen receptor (AR) signaling pathway - cell viability counter screen (AID 743033; also: nearly all actives have a fitted effect of over 45% in size; also: potency is read from the fitted curve at half-maximal effect).
Experiment [6] in a line: qHTS assay to identify small molecule antagonists of the androgen receptor (AR) signaling pathway using the MDA cell line - cell viability counter screen (AID 743041; also: nearly all actives have a fitted effect of over 45% in size; also: potency is read from the fitted curve at half-maximal effect). Put shortly: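 Cytotoxicity counter screen: MDA-kb2 AR-luc cells, compound + R1881, 16 h, 37C, 0% CO2; CellTiter-Fluor added at 15.5 h, fluorescence read after 30 min.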
A short description of experiment [7]: qHTS assay to identify small molecule antagonists of the thyroid receptor (TR) signaling pathway - cell viability counter screen (AID 743064). Also: nearly all actives have a fitted effect of over 50% in size. Also: potency is read from the fitted curve at half-maximal effect. The method, boiled down: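 In rat pituitary GH3.TRE-Luc reporter cells co-exposed to compound and 1 nM T3 for 23.5 h, cytotoxicity was assessed with CellTiter-Fluor in the same wells, read by fluorescence.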
The nature of experiment [8]: qHTS assay to identify small molecule antagonists of the thyroid receptor (TR) signaling pathway (AID 743065). Also: nearly all actives have a fitted effect of over 55% in size. Also: potency is read from the fitted curve at half-maximal effect. The method, boiled down:
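GH3.TRE-Luc rat pituitary cells (two TREs driving luciferase) were dosed with compound, then stimulated with 1 nM T3 (final) for 23.5 h at 37 C. ONE-Glo luminescence was the read-out, with CellTiter-Fluor fluorescence as the cytotoxicity counter-screen.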

Experiment [9] concerns the target Estrogen receptor (Homo sapiens) (UniProt P03372). As to the kind of experiment: qHTS assay to identify small molecule antagonists of the estrogen receptor alpha (ER-alpha) signaling pathway (AID 743069; active = well fitted curve in the direction sought with a large enough effect in the signal ratio in the repeat runs, not every such curve was filed as active; inconclusive = weak or mixed curves, or effect the other way; inactive = no such curve, though single readings can be large or run the other way; the % refers to the signal ratio; also: potency is read from the fitted curve at half-maximal effect). Put shortly: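 Beta-lactamase FRET fluorescence is read after 2 hr at room temperature with LiveBLAzer B/G substrate. Before that, ER-alpha-bla HEK293 cells sit 4 hr after plating, then receive compound plus 17beta-estradiol and incubate 18 hr at 37C.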

A short description of experiment [10]: qHTS assay to identify small molecule antagonists of the estrogen receptor alpha (ER-alpha) signaling pathway - cell viability counter screen (AID 743074; calls by dose curve;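 also: HEK293 cells carrying ER-alpha-UAS-bla reporter stimulated with 17beta-estradiol; nearly all actives have a fitted effect of over 45% in size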; also: potency is read from the fitted curve at half-maximal effect).
A short description of experiment [11]: qHTS assay to identify small molecule antagonists of the estrogen receptor alpha (ER-alpha) signaling pathway using the BG1 cell line (AID 743080; calls by dose curve; also: potency is read from the fitted curve at half-maximal effect; nearly all actives have a fitted effect of over 25% in size). The method, boiled down: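 Antagonist mode: compounds in DMSO were pinned onto BG1-Luc-4E2 cells alongside 17beta-estradiol agonist, incubated 21.5 h, and ERE-driven luciferase measured with ONE-Glo. Cytotoxicity was multiplexed using CellTiter-Fluor fluorescence.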

Experiment [12] can be described thus: qHTS assay to identify small molecule antagonists of the estrogen receptor alpha (ER-alpha) signaling pathway using the BG1 cell line - cell viability counter screen (AID 743081).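 Also: compound given together with 17beta-estradiol as the ER stimulus; nearly all actives have a fitted effect of over 45% in size.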 Also: potency is read from the fitted curve at half-maximal effect.
The target in another experiment is Aromatase (Homo sapiens) (UniProt P11511). Briefly: qHTS assay to identify aromatase inhibitors (AID 743083). Also: nearly all actives have a fitted effect of over 55% in size. Also: potency is read from the fitted curve at half-maximal effect.
Experiment [13] deals with thyroid hormone receptor (rat, GH3 cells). As to the kind of experiment: qHTS assay to identify small molecule agonists of the thyroid receptor (TR) signaling pathway (AID 743066; calls by dose curve; also: % is scaled to controls: 0 for no effect and ±100 for the full control effect).
Experiment [14] deals with Androgen receptor (Homo sapiens) (UniProt P10275). As to the kind of experiment: qHTS assay to identify small molecule agonists of the androgen receptor (AR) signaling pathway using the MDA cell line (AID 743040; also: % is scaled to controls: 0 for no effect and ±100 for the full control effect; nearly all actives have a fitted effect of over 20% in size). The method, boiled down: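 Luciferase read-out, ONE-Glo, 30 min RT. Cells: MDA-kb2 AR-luc, MMTV promoter with AR and GR response elements. Compound exposure 16 h, 37C, 0% CO2, after 5 h pre-incubation. qHTS agonist mode.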

Experiment [15] shares this target. Briefly: qHTS assay to identify small molecule antagonists of the androgen receptor (AR) signaling pathway using the MDA cell line (AID 743042). Put shortly: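 MDA-kb2 breast carcinoma cells carrying MMTV-luciferase (AR/GR responsive) were co-treated with compounds and the agonist R1881 for 16 h at 37C. Inhibition read as ONE-Glo luminescence; CellTiter-Fluor fluorescence measured in parallel for cytotoxicity.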

Experiment [16] shares this target. As to the kind of experiment: qHTS assay to identify small molecule antagonists of the androgen receptor (AR) signaling pathway (AID 743035; active = well fitted inhibition curve with a large enough effect in the signal ratio in the repeat runs, not every such curve was filed as active; inconclusive = weak or mixed curves, or effect the other way; inactive = no such curve, though single readings can be large or run the other way; the % refers to the signal ratio; also: potency is read from the fitted curve at half-maximal effect). Put shortly: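 Steps: seed AR-UAS-bla GripTite HEK293 cells, incubate 4 h at 37C; pin in test compound, then add agonist R1881; incubate 16 h at 37C; add LiveBLAzer B/G FRET substrate, 2 h at room temperature; read fluorescence.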

Experiment [17] addresses Estrogen receptor (Homo sapiens) (UniProt P03372). Briefly: qHTS assay to identify small molecule agonists of the estrogen receptor alpha (ER-alpha) signaling pathway (AID 743075; calls by dose curve;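 also: HEK293 GripTite cells with ER-alpha and UAS-driven beta-lactamase reporter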; also: potency is read from the fitted curve at half-maximal effect; as to activation: % is scaled to controls: 0 for no effect and ±100 for the full control effect). Particulars: HEK293 ER-alpha-UAS-bla, beta-lactamase FRET ratio, 18 h; activation: at 70.1 µM (top of the series).
For experiment [18] the target is unchanged. Briefly: qHTS assay to identify small molecule agonists of the estrogen receptor alpha (ER-alpha) signaling pathway using the BG1 cell line (AID 743079). Also: % is scaled to controls: 0 for no effect and ±100 for the full control effect; nearly all actives have a fitted effect of over 20% in size. To be noted: BG1Luc4E2 cells, ERE-luciferase agonist, 22 h; at 70.3 µM (top of the series).

Where “and” joins values, the source holds several entries; their conditions need not be identical. Identical values can stand only once. Unmarked numbers belong to inactive results. Calls of active or inactive are those of the source. Unless noted, calls follow the shape of the dose curve; as a rule, active = well fitted curve in the direction sought with a large enough effect in the repeat runs; inconclusive = weak or mixed curves; inactive = no such curve, though single readings can be large; an effect the other way counts as inactive or inconclusive.

Aromatase (Homo sapiens), sequence (P11511 whole entry, looked up): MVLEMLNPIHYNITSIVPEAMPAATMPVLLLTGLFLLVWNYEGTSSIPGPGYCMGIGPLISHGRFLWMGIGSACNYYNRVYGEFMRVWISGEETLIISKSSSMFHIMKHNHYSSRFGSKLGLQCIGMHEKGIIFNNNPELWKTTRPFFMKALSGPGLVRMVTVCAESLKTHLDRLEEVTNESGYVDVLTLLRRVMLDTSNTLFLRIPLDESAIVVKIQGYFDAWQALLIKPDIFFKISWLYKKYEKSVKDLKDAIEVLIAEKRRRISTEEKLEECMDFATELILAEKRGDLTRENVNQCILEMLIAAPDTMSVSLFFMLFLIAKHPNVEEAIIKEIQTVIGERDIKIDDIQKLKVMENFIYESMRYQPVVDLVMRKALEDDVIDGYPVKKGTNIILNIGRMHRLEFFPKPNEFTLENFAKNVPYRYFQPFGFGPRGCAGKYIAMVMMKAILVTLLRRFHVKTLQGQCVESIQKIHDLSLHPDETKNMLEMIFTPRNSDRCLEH
Estrogen receptor (Homo sapiens), sequence (P03372 whole entry, looked up): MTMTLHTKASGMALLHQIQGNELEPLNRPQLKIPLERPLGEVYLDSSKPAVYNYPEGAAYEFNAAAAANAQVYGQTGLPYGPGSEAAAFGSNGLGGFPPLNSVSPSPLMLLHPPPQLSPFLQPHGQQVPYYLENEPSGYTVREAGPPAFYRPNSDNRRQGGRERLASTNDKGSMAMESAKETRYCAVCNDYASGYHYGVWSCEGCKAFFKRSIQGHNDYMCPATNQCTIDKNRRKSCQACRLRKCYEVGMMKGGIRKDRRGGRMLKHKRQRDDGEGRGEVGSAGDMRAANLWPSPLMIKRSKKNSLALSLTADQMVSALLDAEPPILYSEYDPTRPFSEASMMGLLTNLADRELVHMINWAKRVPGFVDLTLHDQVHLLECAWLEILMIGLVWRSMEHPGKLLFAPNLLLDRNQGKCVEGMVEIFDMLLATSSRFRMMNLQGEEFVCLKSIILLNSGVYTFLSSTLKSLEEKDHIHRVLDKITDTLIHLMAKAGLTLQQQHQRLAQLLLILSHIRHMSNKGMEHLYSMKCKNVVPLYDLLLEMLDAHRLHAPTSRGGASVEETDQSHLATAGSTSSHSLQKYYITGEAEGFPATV
Androgen receptor (Homo sapiens), sequence (P10275 whole entry, looked up): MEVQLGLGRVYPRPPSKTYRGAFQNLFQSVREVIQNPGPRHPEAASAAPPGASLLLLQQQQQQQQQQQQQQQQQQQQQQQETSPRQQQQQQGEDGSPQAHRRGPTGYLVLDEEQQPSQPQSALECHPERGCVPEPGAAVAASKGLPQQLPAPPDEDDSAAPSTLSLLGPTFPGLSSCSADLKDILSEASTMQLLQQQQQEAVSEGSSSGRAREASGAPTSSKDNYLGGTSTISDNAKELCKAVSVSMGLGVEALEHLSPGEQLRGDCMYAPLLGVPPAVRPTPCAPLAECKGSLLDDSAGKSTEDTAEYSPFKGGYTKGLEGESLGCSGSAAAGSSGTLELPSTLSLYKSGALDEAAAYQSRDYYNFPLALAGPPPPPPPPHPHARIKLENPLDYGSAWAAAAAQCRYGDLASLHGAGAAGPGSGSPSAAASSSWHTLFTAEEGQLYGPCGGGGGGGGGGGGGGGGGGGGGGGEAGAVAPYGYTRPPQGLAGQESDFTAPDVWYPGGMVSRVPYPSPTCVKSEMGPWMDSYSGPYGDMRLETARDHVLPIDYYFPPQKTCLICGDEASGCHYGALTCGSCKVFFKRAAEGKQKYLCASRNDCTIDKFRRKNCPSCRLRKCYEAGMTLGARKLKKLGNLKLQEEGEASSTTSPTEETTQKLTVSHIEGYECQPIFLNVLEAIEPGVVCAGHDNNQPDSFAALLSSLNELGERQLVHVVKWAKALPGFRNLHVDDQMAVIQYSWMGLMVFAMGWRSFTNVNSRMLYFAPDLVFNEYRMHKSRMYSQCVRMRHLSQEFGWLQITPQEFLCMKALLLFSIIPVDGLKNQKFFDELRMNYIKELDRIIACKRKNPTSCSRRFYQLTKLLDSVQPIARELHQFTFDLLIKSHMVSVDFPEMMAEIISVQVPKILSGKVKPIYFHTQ

As for `CCCCCCCC[P+](CCCCCCCC)(CCCCCCCC)CCCCCCCC`, the Potency in [1] is 6.13 µM (active); in experiment [2], 5.42 µM (active); in experiment [3], 5.42 µM (active); in [4], 5.42 µM (active); in [5], 0.971 µM (active); in experiment [6] it was 6.08 µM (active). Further, the Potency in [7] is 4.3 µM (active); in experiment [8] it was 3.05 µM (active); in experiment [9], 21.7 µM [cytotoxic] (active); in [10] it was 15.4 µM (active); in experiment [11] it was 1.71 µM (active); in experiment [12] it was 8.58 µM (active). The Potency with Aromatase (Homo sapiens) is 1.53 µM (active).
Take `O=C(OC[C@H]1O[C@@H](OC(=O)c2cc(O)c(O)c(OC(=O)c3cc(O)c(O)c(O)c3)c2)[C@H](OC(=O)c2cc(O)c(O)c(OC(=O)c3cc(O)c(O)c(O)c3)c2)[C@@H](OC(=O)c2cc(O)c(O)c(OC(=O)c3cc(O)c(O)c(O)c3)c2)[C@@H]1OC(=O)c1cc(O)c(O)c(OC(=O)c2cc(O)c(O)c(O)c2)c1)c1cc(O)c(O)c(OC(=O)c2cc(O)c(O)c(O)c2)c1`: the Potency is 16.9 µM (active) in experiment [1]; 5.96 µM (active) in experiment [2]; 10.6 µM (active) and 16.5 µM (active) in experiment [3]; 11.9 µM (active) in [4]; 19 µM (active) in [5]; 22.1 µM (active) in experiment [6]. Also, the Potency in [7] was 3.35 µM (active) and 16.5 µM (active); in experiment [8] it was 3.76 µM (active) and 16.5 µM (active); in [10], 6.74 µM (active); in experiment [12], 21.1 µM (active). For the same compound, the Potency result in experiment [13] was “inactive”.
Regarding `CCCCCCCCCCn1cc[n+](CCCCCCCCCC)c1C`, the Potency is 13.8 µM (active) in experiment [1]; 0.273 µM (active) in experiment [2]; 0.109 µM (active) in experiment [3]; 0.122 µM (active) in experiment [4]; 4.37 µM (active) in experiment [5]; 24.4 µM (active) in [6]. Further, the Potency is 2.17 µM (active) in experiment [15]; 6.87 µM (active) in experiment [7]; 3.86 µM (active) in experiment [8]; 61.7 µM [cytotoxic] (active) in [9]; 19.5 µM (active) in [10]; 8.64 µM (active) in experiment [11]. Besides, the values for the Potency (in [12]; in the experiment with Aromatase (Homo sapiens)) were 48.6 µM (active) and 5.45 µM (active), respectively. Moreover, in experiment [14], the Potency result is “inactive”.
With `C=CC(=O)OCC(CO)(COC(=O)C=C)COC(=O)C=C`, the Potency in [1] is 6.19 µM (active) and 11 µM (active); in [2] it was 1.73 µM (active) and 2.17 µM (active); in [3], 1.22 µM (active) and 2.43 µM (active); in experiment [4], 1.37 µM (active) and 1.72 µM (active); in experiment [5], 6.94 µM (active) and 11 µM (active); in experiment [16] it was 3.9 µM (active) and 4.9 µM (active). For the same compound, the Potency in experiment [6] was 17.3 µM (active) and 27.3 µM (active); in [15] it was 2.18 µM (active) and 3.86 µM (active); in experiment [7], 2.44 µM (active) and 2.17 µM (active); in [8], 1.73 µM (active) and 1.72 µM (active); in experiment [10], 39 µM (active) and 49 µM (active); in [17] it was 13.9 µM [inconclusive] (active) and 12.3 µM [inconclusive] (active). In addition, the Potency in [12] is 27.4 µM (active) and 27.3 µM (active); with Aromatase (Homo sapiens) it was 2.74 µM (active) and 5.45 µM (active). Further, the Potency result in [14] and in experiment [13] was “inactive” throughout.
For the compound `CO[Si](CCCNc1ccccc1)(OC)OC`, the Potency entry in experiment [1], in experiment [5], in [6], in [7], in experiment [8] and in experiment [13] was “inactive” in each case. For the same compound, the Potency entry (in experiment [10]; in [12]; in the experiment with Aromatase (Homo sapiens)) was “inactive” in each case. Moreover, the Potency in experiment [2] was 12.2 µM (active); in experiment [3] it was 15.4 µM (active); in [4], 8.63 µM (active).
Regarding `C[C@]12CCC(=O)C=C1CC[C@@H]1[C@@H]2[C@@H](O)C[C@@]2(C)[C@H]1CC[C@]2(O)C(=O)COC(=O)CCC(=O)O`, the Potency entry in experiment [1], in experiment [5], in [6], in [7], in experiment [8] and in experiment [13] was “inactive” in each case. Besides, the Potency entry (in [10]; in [17]; with Aromatase (Homo sapiens)) was “inactive” throughout. Moreover, the values for the Potency in experiment [2], in experiment [3] and in [4] were 26.6 µM (active), 18.8 µM (active) and 26.6 µM (active), respectively. The activation in experiment [18] was 9.99%.
